Results on ten compounds are retold here after PubChem BioAssay (NCATS).

Assay [1] has as its target Lysosomal acid glucosylceramidase (Homo sapiens) (UniProt P04062). As to the kind of experiment: Glucocerebrosidase-p2 (AID 348; in the data active = potency below about 10 µM; also: potency is read from the fitted curve at half-maximal effect). The following applies: purified GBA, blue fluorogenic substrate, 40 min. The gist of the method: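 Normal human glucocerebrosidase (0.2 nM) with blue fluorogenic substrate (80 uM final) in citrate/phosphate pH 5.9 with 10mM sodium taurocholate, 0.01% tween-20; 40 min RT, NaOH/glycine stop; fluorescence Ex 365/Em 440; AC50 from a titration from 0.6 nM upwards.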

Assay [2] is described as follows: AP1 Signaling Pathway (AID 357). Also: % is scaled to controls: 0 for no effect and ±100 for the full control effect. To be noted: ME-180 AP-1-bla reporter, EGF-induced, beta-lactamase ratio, 5 h; series mostly up to 17.2 µM. A digest of the protocol: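 Cells are seeded overnight, exposed to compound titrations and an EC50 level of EGF for 5 hours at 37 °C, then loaded with CCF4 dye for 2.5 hours. Beta-lactamase activity under the AP-1 element is read as a blue/green ratio.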

Assay [3] can be described thus: NFAT Signaling Pathway (AID 444).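 Also: carbachol stimulus at about its EC50 of 1 µM final; % is scaled to controls: 0 for no effect and ±100 for the full control effect.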 The following applies: Jurkat NFAT-bla M1, carbachol, beta-lactamase ratio, 5 h; at 7.69 µM (top of the series). The gist of the method:
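Read-out: CCF4 FRET ratio (460 nm/530 nm) after 1 h RT dye loading, used for %activity and AC50 from titration series. Cells: Jurkat NFAT-β-lactamase/M1 line, treated with compound plus 1 uM carbachol for 5 h, 37 °C.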

Assay [4] is described as follows: Stat Signaling Pathway (AID 446).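 Also: ME-180 cervical cancer cells given 40 pM IL-6 alongside compound; SIE-controlled beta-lactamase reporter measured as 460/530 nm FRET emission ratio; % is scaled to controls: 0 for no effect and ±100 for the full control effect.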 The following applies: ME-180 SIE beta-lactamase reporter, IL-6 stimulated, 5 h; series mostly up to 17.2 µM. A digest of the protocol: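 FRET read-out (405 nm excitation, 460/530 nm emission) of a beta-lactamase reporter under a STAT-inducible element in ME-180 cervical carcinoma cells. Cells with compound receive 40 pM IL-6 for 5 h. Values are normalised to AC90 stimulation and AC90 JAK-inhibitor controls.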

The target in assay [5] is Glucocorticoid receptor (Homo sapiens) (UniProt P04150). The experiment in a line: GR-EFC Redistribution (AID 451; calls by dose curve; also: potency is read from the fitted curve at half-maximal effect). To be noted: CHO-K1 GR-EFC translocation, beta-gal luminescence, 2 h. A digest of the protocol: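 Translocation of GR-ED fusion to nuclear EA restores b-gal, read by luminescence after 1 h room-temperature detection. Engineered CHO-K1 biosensor cells, 1,000/well, exposed 2 h at 37 C to titrations up to 46 uM final.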

Assay [6] has as its target Mitogen-activated protein kinase 10 (Mus musculus) (UniProt Q61831). The experiment in a line: JNK3 AlphaScreen Assay (AID 530).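 Also: kinase came from lysate of stimulated human HepG2 cells; signal reports phosphorylation of biotinylated GST-cJun 1-79 at Ser73 with 10 µM ATP; % is scaled to controls: 0 for no effect and ±100 for the full control effect.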 The following applies: JNK3 lysate, c-Jun phosphorylation; series mostly up to 57.1 µM. A digest of the protocol:
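Kinase buffer: 20 mM Tris-HCl pH 7.6, 10 mM MgCl2, 1 mM DTT, 0.1 mM Na3VO4, 0.01% Tween-20; ATP 10 uM. Substrate biotin-GST-cJun(1-79), enzyme from activated HepG2 lysates. Detection by Ser73 phospho-antibody AlphaScreen.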
On the technique in general: Alpha assays give light when donor and acceptor beads are brought close together.

Assay [7] has as its target 3',5'-cyclic-AMP phosphodiesterase 4B (Homo sapiens) (UniProt Q07343). As to the kind of experiment: qHTS Assay for Inhibitors of PDE-IV (AID 607; active = well fitted activation curve with a large enough effect in the main read-out, with a control signal flat, not every such curve was filed as active; also: % of control where 0% means no effect). To be noted: HEK293 ACTOne CNG channel cells, membrane potential fluorescence; series mostly up to 22.9 µM. A digest of the protocol: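 Cell-based read-out of cAMP via a modified cyclic nucleotide-gated channel and membrane potential dye (535/590 nm) in HEK293 cells expressing PDE4 endogenously. Compounds tested up to 22.9 uM final; 100 uM RO 20-1724 reference.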

The nature of assay [8]: qHTS Assay for Lipid Storage Modulators (AID 1519; calls by dose curve). To be noted: Drosophila S3 cells, BODIPY lipid droplet/cell ratio, laser cytometry, cells loaded with oleic acid; for activity change, negative = inhibition: at 57.5 µM (top of the series). A digest of the protocol:
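Cells seeded at 5,000 per well were treated with compounds over a concentration series and loaded with oleic acid (400 uM, as added). Lipid droplet fluorescence (488 nm excitation, 500-530 nm channel) was read by laser-scanning cytometry and normalized to 20 uM Triacsin C.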
On the technique in general: In qHTS, concentration-response curves come from the screen itself.

Assay [9] in a line: Primary qHTS for small molecule stabilizers of the endoplasmic reticulum resident proteome: Secreted ER Calcium Modulated Protein (SERCaMP) assay (AID 1508630; active = well fitted curve in the direction sought with a large enough effect; an effect the other way counts as inactive or inconclusive; also: % is scaled to controls: 0 for no effect and ±100 for the full control effect). To be noted: SH-SY5Y GLuc-SERCaMP (Gaussia luciferase released on ER calcium loss) secretion, thapsigargin, luminescence; series mostly up to 38.4 µM. The gist of the method: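 The SH-SY5Y reporter protocol was run at 3 concentrations up to 38.3 uM (primary) or 11 concentrations (follow-up): 16 h compound, 100 nM thapsigargin for 4 h, then extracellular luciferase luminescence.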

Assay [10] deals with Cytochrome P450 1A2 (Homo sapiens) (UniProt P05177). The experiment in a line: p450-cyp1a2 (AID 410; calls by dose curve; also: potency is read from the fitted curve at half-maximal effect). The following applies: recombinant CYP1A2, luciferin-ME demethylation, luminescence; series mostly up to 25.6 µM. A digest of the protocol:
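Read-out is luminescence from luciferin produced by CYP1A2 demethylation of Luciferin-ME (100uM, at Km). Detection reagent stopped the 60 min NADPH-dependent reaction; signals were normalized to 57 uM furafylline.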

Assay [11] relates to HIV-1 nucleocapsid protein NCp7 (binding to TG oligonucleotide). The experiment in a line: HIV Nucleocapsid (AID 346; call rule not given here;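 also: potency is read from the fitted curve at half-maximal effect; potency is for inhibitors that block NC binding and lower polarization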). The following applies: HIV-1 NC / fluorescein-TGTGTGTG probe, fluorescence polarization. The gist of the method: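 HIV-1 NC (100 nM) binding to fluorescein-labelled ssDNA TG4xF (10 nM) in Hepes pH 7.5, 250mM NaCl, 1uM ZnCl2, TCEP and 2-mercaptoethanol; compounds pin-transferred, 1 hr room temperature, fluorescence polarization read on CCD imager.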
(In fluorescence polarisation assays a small probe gives low polarisation when free and higher when bound to something large.)

The target of assay [12] is Cytochrome P450 3A4 (Homo sapiens) (UniProt P08684). The experiment in a line: qHTS Assay for Activators of Cytochrome P450 3A4 (AID 885; active = well fitted curve in the direction sought with a large enough effect; an effect the other way counts as inactive or inconclusive; also: nearly all actives have a fitted effect of over 65% in size; also: potency is read from the fitted curve at half-maximal effect). The following applies: recombinant CYP3A4, Luciferin-PPXE luminescence, 60 min; series mostly up to 57.1 µM. A digest of the protocol:
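Luminescent readout of luciferin formed from 25 uM Luciferin-PPXE (KM level) by 20 nM CYP3A4 in 200 mM KPO4, with 60 min NADPH-driven reaction at room temperature after 10 min compound exposure. Ketoconazole (57 uM) defined 100% inhibition.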

Assay [13] concerns the target Cytochrome P450 2D6 (Homo sapiens) (UniProt P10635). The experiment in a line: qHTS Assay for Inhibitors and Substrates of Cytochrome P450 2D6 (AID 891; active = well fitted curve in the direction sought with a large enough effect; an effect the other way counts as inactive or inconclusive; also: potency is read from the fitted curve at half-maximal effect; nearly all actives have a fitted effect of over 60% in size). To be noted: recombinant CYP2D6, luciferin-ME EGE luminescence; series mostly up to 57.1 µM. The gist of the method: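 Luminescent read-out of luciferin formed by 5 nM human CYP2D6 demethylating 30 uM Luciferin-ME EGE (Km level) over 60 min at room temperature after NADPH regeneration addition. Data normalized to full inhibition by 1.43 uM quinidine.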

Assay [14] can be described thus: qHTS Assay for Identification of Small Molecule Agonists for Hypoxia Response Element Signaling Pathway (AID 914; active = well fitted activation curve with a large enough effect in the signal ratio, with a control signal flat, not every such curve was filed as active; the % refers to the signal ratio; also: % of control where 0% means no effect). To be noted: ME-180 (cervical carcinoma) HRE-bla reporter, beta-lactamase ratio, CoCl2, 17 h; activation: stronger effect = higher value. The gist of the method:
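ME-180 cells carrying an HRE-driven beta-lactamase reporter were treated with compounds in a titration series plus an EC50 level of CoCl2 for 17 h at 37 degrees Celsius; CCF4 readout as the 460nm/530nm ratio gave AC50 values.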

Where [15] appears, read: measured here: cell count channel max response.
[16] abbreviates: measured here: lipid channel max response.

Structures are written as SMILES. Records with an inconclusive call do not appear. Active and inactive are the calls of the source. Unless noted, calls follow the shape of the dose curve; as a rule, active = well fitted curve in either direction with a large enough effect (not every such curve was filed as active); inconclusive = small, poorly fitted or top-dose-only effect, or another doubt; inactive = flat fitted curve, though single readings scatter. A value given as a limit tells only on which side of the number the result lay.

Cytochrome P450 3A4 (Homo sapiens), sequence (P08684 whole entry, looked up): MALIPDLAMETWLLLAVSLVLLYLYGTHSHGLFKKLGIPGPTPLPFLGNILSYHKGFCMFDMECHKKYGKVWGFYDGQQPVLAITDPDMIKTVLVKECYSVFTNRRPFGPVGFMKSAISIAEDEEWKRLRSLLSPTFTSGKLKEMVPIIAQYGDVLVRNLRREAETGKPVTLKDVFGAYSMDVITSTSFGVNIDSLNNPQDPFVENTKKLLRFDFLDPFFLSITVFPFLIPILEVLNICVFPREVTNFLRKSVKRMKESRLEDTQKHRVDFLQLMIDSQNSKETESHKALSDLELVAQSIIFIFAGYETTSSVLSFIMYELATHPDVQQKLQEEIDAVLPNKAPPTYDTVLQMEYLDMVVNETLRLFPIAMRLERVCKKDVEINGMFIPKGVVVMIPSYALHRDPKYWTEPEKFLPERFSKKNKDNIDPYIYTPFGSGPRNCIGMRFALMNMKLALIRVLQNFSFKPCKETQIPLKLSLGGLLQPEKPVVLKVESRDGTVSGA
Glucocorticoid receptor (Homo sapiens), sequence (P04150 whole entry, looked up, the tested form may be a part): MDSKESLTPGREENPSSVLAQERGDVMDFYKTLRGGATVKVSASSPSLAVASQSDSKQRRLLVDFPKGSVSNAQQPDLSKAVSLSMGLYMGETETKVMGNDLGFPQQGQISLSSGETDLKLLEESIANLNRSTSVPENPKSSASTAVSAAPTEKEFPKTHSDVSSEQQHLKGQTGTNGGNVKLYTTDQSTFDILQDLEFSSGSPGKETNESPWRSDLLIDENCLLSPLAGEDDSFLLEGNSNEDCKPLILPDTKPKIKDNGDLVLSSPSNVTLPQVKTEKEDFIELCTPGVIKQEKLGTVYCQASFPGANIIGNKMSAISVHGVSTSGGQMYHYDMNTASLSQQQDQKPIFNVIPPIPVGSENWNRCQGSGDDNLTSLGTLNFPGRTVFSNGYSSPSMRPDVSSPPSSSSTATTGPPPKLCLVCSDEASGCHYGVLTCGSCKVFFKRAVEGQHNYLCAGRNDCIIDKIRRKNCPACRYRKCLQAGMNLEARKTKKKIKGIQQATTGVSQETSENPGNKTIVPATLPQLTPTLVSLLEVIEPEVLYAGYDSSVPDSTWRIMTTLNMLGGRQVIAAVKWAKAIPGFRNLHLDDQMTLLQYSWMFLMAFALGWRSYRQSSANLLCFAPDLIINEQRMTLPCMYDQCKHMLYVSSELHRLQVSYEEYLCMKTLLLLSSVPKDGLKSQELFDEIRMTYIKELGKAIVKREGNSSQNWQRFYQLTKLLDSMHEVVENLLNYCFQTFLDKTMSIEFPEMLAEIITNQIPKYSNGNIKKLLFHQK
3',5'-cyclic-AMP phosphodiesterase 4B (Homo sapiens), sequence (Q07343 whole entry, looked up): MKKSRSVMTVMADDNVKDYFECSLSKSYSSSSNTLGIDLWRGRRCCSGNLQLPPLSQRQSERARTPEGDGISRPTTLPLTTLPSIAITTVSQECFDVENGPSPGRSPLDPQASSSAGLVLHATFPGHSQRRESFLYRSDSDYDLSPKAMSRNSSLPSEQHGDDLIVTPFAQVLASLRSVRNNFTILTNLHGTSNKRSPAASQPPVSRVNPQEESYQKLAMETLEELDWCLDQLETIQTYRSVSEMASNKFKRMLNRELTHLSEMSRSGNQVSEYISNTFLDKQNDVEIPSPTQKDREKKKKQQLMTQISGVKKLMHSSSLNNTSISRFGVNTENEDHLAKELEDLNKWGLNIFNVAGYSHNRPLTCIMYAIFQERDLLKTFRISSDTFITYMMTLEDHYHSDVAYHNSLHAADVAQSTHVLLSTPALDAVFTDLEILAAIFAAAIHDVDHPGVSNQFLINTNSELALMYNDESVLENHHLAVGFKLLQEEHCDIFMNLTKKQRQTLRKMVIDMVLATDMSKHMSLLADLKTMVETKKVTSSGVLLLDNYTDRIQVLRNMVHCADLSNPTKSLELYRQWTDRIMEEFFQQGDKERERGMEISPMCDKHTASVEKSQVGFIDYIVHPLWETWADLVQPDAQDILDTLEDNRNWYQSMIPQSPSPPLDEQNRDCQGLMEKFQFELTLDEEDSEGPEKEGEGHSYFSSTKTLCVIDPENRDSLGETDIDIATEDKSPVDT
Cytochrome P450 1A2 (Homo sapiens), sequence (P05177 whole entry, looked up): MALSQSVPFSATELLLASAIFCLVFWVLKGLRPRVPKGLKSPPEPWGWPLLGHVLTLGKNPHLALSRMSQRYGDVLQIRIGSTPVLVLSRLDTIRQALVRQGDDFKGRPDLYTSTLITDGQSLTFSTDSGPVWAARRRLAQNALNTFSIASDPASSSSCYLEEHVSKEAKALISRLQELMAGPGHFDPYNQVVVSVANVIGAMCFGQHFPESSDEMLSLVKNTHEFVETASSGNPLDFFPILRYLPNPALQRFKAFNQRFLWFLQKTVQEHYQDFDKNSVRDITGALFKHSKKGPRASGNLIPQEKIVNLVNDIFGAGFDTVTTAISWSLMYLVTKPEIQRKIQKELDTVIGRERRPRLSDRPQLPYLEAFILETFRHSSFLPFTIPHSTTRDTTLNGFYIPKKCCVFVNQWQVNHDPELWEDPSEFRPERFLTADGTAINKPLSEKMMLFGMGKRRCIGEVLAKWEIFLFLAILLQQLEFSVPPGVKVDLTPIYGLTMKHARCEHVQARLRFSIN
Lysosomal acid glucosylceramidase (Homo sapiens), sequence (P04062 whole entry, looked up): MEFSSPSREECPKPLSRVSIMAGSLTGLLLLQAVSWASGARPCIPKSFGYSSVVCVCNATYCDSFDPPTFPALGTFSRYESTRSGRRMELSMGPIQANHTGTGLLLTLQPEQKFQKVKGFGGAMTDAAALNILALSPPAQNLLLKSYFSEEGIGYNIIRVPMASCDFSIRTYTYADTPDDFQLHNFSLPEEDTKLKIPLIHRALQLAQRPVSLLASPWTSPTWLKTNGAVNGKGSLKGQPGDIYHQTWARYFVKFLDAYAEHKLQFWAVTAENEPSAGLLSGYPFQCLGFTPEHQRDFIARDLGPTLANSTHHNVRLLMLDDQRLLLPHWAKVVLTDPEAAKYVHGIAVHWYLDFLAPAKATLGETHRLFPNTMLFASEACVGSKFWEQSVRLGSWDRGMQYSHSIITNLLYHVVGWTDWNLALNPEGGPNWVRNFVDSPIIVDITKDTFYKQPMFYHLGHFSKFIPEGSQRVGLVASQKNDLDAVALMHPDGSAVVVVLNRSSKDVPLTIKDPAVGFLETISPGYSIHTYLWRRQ
Cytochrome P450 2D6 (Homo sapiens), sequence (P10635 whole entry, looked up): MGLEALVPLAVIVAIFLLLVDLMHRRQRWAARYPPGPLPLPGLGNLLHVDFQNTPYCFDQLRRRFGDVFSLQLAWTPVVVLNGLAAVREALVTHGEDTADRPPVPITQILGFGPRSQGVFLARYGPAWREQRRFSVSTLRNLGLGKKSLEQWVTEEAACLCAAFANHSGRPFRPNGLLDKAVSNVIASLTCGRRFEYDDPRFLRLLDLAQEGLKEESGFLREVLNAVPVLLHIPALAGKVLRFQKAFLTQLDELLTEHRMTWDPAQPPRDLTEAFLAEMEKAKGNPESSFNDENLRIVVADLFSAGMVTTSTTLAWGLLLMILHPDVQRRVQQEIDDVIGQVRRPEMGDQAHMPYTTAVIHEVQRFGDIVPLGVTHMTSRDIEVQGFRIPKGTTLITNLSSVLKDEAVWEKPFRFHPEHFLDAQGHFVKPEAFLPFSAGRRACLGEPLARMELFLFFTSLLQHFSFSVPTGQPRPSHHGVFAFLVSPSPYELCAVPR

For `O=C(c1cnccn1)N1CCC2(CC1)CN(Cc1ccncc1)C2`, the Potency in [1] was > 11.4 µM (inactive); in assay [5], > 46 µM (inactive). Besides, the outcome in assay [2], in assay [4], in assay [6] and in [9] was inactive. The activity change, negative = inhibition in assay [3] was -23.5% (inactive); in [8], 2.96% (inactive). In addition, the Potency entry in [7] was “inactive”. For the same compound, the max response was -1.92% in assay [8] (setting [15]) and 3.49% in assay [8] (setting [16]).

Regarding `O=C(Nc1cccc(F)c1)N1CC2(CCNCC2)C1`, the Potency was > 11.4 µM (inactive) in assay [1] and > 46 µM (inactive) in assay [5]. In addition, the outcome in assay [2], in assay [4], in [6] and in assay [9] was inactive. Moreover, the Potency result in [10] was “inactive”. Besides, the activity change, negative = inhibition in [8] was 3.38% (inactive). Besides, the figures for the max response in assay [8] (setting [15]) and in [8] (setting [16]) were 6.28% and 12.8%, respectively.

On to `CS(=O)(=O)N1CCC2(CCCN(Cc3ccncc3)C2)CC1`, for which the Potency in assay [11] is > 20 µM (inactive); in assay [1], > 11.4 µM (inactive); in assay [5], > 46 µM (inactive). In addition, the outcome in [2], in [4], in assay [6] and in assay [9] was inactive. Further, the activity change, negative = inhibition in [3] was -20.7% (inactive); in [8], 6.09% (inactive). The Potency entry in [7] was “inactive”. For the same compound, the max response in assay [8] (setting [15]) was 15.9%; in [8] (setting [16]), 25.1%.

As for `CC(=O)OC[C@]12C[C@H](OC(=O)CC(C)C)C(C)=C[C@H]1O[C@H]1[C@H](O)[C@@H](OC(C)=O)[C@@]2(C)[C@]12CO2`, the outcome in assay [9] was inactive.

Regarding `CCCC[N+]12C3CC(C(CC)[C@H]1O)[C@@H]1C(O)C4(C[C@@H]12)c1ccccc1N(C)C34` (some centres undefined), the outcome in [9] was inactive.

With `N#Cc1ccc(CN2CCCC3(CCN(C(=O)Oc4ccccc4)CC3)C2)cc1`, the Potency was > 11.4 µM (inactive) in [1] and > 46 µM (inactive) in [5]. Also, the outcome in [2], in assay [4], in [6] and in assay [9] was inactive. The Potency result in assay [10], in assay [7] and in assay [12] was “inactive” throughout. Moreover, the activity change, negative = inhibition in assay [8] was 1.3% (inactive). The max response amounted to 11.6% in [8] (setting [15]) and 16.3% in [8] (setting [16]).

`O=C(Oc1ccccc1)N1CCC2(CC1)CN(C(c1ccccc1)c1ccccc1)C2`: the Potency in assay [1] was > 11.4 µM (inactive); in assay [5], > 46 µM (inactive); in [12], 6.31 µM (active); in assay [13] it was 7.94 µM (active). The result in assay [2], in assay [4], in assay [6] and in [9] was inactive. For the same compound, the Potency result in assay [10] and in assay [7] was “inactive” each time. Besides, the values for the activity change, negative = inhibition in assay [3] and in assay [8] were -29.6% (inactive) and -5.67% (inactive), respectively. The max response was -3.18% in [8] (setting [15]) and -5.43% in assay [8] (setting [16]).

As for `O=C(c1csnn1)N1CCC2(CC1)CN(Cc1ccncc1)C2`, the Potency in [11] is > 20 µM (inactive); in [1] it was > 11.4 µM (inactive); in assay [10], 10 µM (active); in [5], > 46 µM (inactive). For the same compound, the outcome in assay [2], in assay [4], in assay [6] and in assay [9] was inactive. Also, the Potency entry in [12] was “inactive”. For the same compound, the activity change, negative = inhibition in [8] was 4.72% (inactive). In addition, the max response in assay [8] (setting [15]) turned out to be 6.9%; in [8] (setting [16]), 14.2%.

Consider `c1cc(CN2CC3(CCNCC3)C2)ccn1`, for which the Potency was > 20 µM (inactive) in assay [11] and > 46 µM (inactive) in assay [5]. The outcome in assay [2], in assay [4], in assay [6] and in assay [9] was inactive. The activity change, negative = inhibition in assay [8] was 2.64% (inactive). The max response in assay [8] (setting [15]) was determined as 6.79%; in [8] (setting [16]), 9.29%.

`CN1CCCC2(CCN(C(=O)c3ccco3)CC2)C1`: the Potency in [11] is > 20 µM (inactive); in assay [1], > 11.4 µM (inactive); in assay [5], > 46 µM (inactive). Besides, the result in [2], in [4], in assay [6] and in assay [9] was inactive. Besides, in assay [7], the Potency result was “inactive”. In [14], the activation is -1.89% (inactive). Also, the activity change, negative = inhibition in assay [8] is -2.44% (inactive). The max response in [8] (setting [15]) is -24.9%; in assay [8] (setting [16]), -25.6%.
